# Measurements: the supplement of paper PMC6555819
# Key:
# Test in all cases: PBM binding z-score (relative to random genomic background probes); higher = stronger binding; sequences stand for … in GC…GCGATTGACAGCGTAGAATGAAGG
# [1] = tested on: FXR:RXRa (NR concentration 270 nM, RXRa partner concentration 90 nM)
# Outline: (§1)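 Regression normalization was applied to scanned fluorescence from custom Agilent 4×180K protein-binding microarrays. Before scanning, arrays were incubated 1 h with ligand-free nuclear receptor dimers, and binding was detected with antibodies against each partner (one per run). Binding z-scores use the random background probes as reference.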
# [2] = tested on: LXRa:RXRa (NR concentration 270 nM, RXRa partner concentration 90 nM)
# Outline: as §1
# [3] = tested on: LXRa homodimer (NR concentration 270 nM)
# Outline: as §1
# [4] = tested on: LXRb:RXRa (NR concentration 270 nM, RXRa partner concentration 90 nM)
# Outline: as §1
# [5] = tested on: LXRb homodimer (NR concentration 270 nM)
# Outline: as §1
# [6] = tested on: PPARa:RXRa (NR concentration 270 nM, RXRa partner concentration 90 nM)
# Outline: as §1
# [7] = tested on: PPARg:RXRa (NR concentration 180 nM, RXRa partner concentration 90 nM)
# Outline: as §1
# [8] = tested on: PPARg:RXRa 270nM:90nM, anti-RXR (NR concentration 270 nM, RXRa partner concentration 90 nM)
# Outline: as §1
# [9] = tested on: PPARg:RXRa 30nM:10nM, anti-RXR (NR concentration 30 nM, RXRa partner concentration 10 nM)
# Outline: as §1
# [10] = tested on: PPARg:RXRa 90nM:30nM, anti-RXR (NR concentration 90 nM, RXRa partner concentration 30 nM)
# Outline: as §1
# [11] = tested on: PPARg:RXRa DBDmut IVT, anti-RXR (DBD mutation: RXRa K156A/R161A, NR concentration 270 nM, RXRa partner concentration 90 nM)
# Outline: as §1
# [12] = tested on: PPARg:RXRa IVT, anti-PPARg (NR concentration 270 nM, RXRa partner concentration 90 nM)
# Outline: as §1
# [13] = tested on: PPARg DBDmut:RXRa IVT, anti-PPARg (DBD mutation: PPARg1 K132A/R137A, NR concentration 270 nM, RXRa partner concentration 90 nM)
# Outline: as §1
# [14] = tested on: PPARg DBDmut IVT, anti-PPARg (DBD mutation: PPARg1 K132A/R137A, NR concentration 270 nM)
# Outline: as §1
# [15] = tested on: PPARg homodimer (NR concentration 180 nM)
# Outline: as §1
# [16] = tested on: PXR:RXRa (NR concentration 270 nM, RXRa partner concentration 90 nM)
# Outline: as §1
# [17] = tested on: PXR homodimer (NR concentration 270 nM)
# Outline: as §1
# [18] = tested on: RARa:RXR (NR concentration 270 nM, RXRa partner concentration 90 nM)
# Outline: as §1
# [19] = tested on: RARa homodimer (NR concentration 270 nM)
# Outline: as §1
# [20] = tested on: RARb:RXRa (NR concentration 270 nM, RXRa partner concentration 90 nM)
# Outline: as §1
Sequence,PBM binding z-score [1],PBM binding z-score [2],PBM binding z-score [3],PBM binding z-score [4],PBM binding z-score [5],PBM binding z-score [6],PBM binding z-score [7],PBM binding z-score [8],PBM binding z-score [9],PBM binding z-score [10],PBM binding z-score [11],PBM binding z-score [12],PBM binding z-score [13],PBM binding z-score [14],PBM binding z-score [15],PBM binding z-score [16],PBM binding z-score [17],PBM binding z-score [18],PBM binding z-score [19],PBM binding z-score [20]
CAACCTAGGTCACAGAGGTCAAAGTCCGTGCGTA,7.56,6.89,7.7,6.74,2.06,6.1,7.27,6.89,3.63,6.19,5.47,5.9,0.378,-0.0572,6.18,6.95,12.5,7.87,2.8,5.39
GCTTGTAGATCAAGGTTAAGACAGACTAAGCTAA,0.188,0.807,-0.318,0.486,-0.279,1.61,1.25,2.16,0.803,1.8,1.75,1.34,0.667,-0.149,0.0438,0.721,-0.263,0.922,-0.104,0.893
ACTAGTTGGTCAGCTGAGGTCACACGCAATTCGG,4.13,3.59,2.5,3.3,0.152,3.71,1.57,2.37,0.407,1.44,1.54,2.63,0.387,0.616,2.87,5.51,1.79,4.68,0.262,3.53
ATCTCTAGGTAAAGATAGTTGAGTGAATGCAAAT,0.323,0.358,-0.0172,0.23,0.435,0.437,0.538,0.246,0.222,0.29,2.14,1.82,1.87,0.639,0.295,0.221,0.497,0.592,1.46,-0.0235
GCTTGTAAATCAAGGTTAAGAAAGACTAAGCTAA,0.61,1.71,0.223,0.926,-0.355,1.56,0.214,0.467,0.122,0.622,0.268,0.664,-0.64,0.161,0.00597,0.564,-0.123,1.05,-0.0975,0.808
CCTCGGAGGACAACAGAAGGTCAGAGCTGCCAGA,0.854,1.74,0.922,1.14,-0.67,1.78,0.435,0.249,-0.533,-0.218,0.129,0.0477,-0.565,-1.32,1.42,1.43,-0.04,1.95,0.344,3.02
AATACAGGGTCATCGTAGGCCAGAGTTCGCACAG,7.34,6.57,3.73,4.63,1.44,5.93,7.18,6.46,2.9,5.18,2.96,4.45,1.89,1.85,3.53,5.76,2.02,5.59,0.95,4.33
ATCGGAAGGTCGACGAGGTGAGTATACACCGTTT,1.65,0.953,-0.358,0.827,-0.58,2.18,1.06,0.751,-0.112,0.452,-0.35,0.996,0.22,-0.4,0.248,1.38,-0.0622,1.66,-0.26,2.51
ACCTCTAGGTAAAAGTTCAGTGAATCCCGAGGAT,0.332,0.842,0.847,0.401,-0.0602,3.58,7.09,7.47,6.26,8.74,2.11,3.3,0.37,0.231,0.975,1.54,1.16,1.11,0.0645,2.08
CCTGCTCGGTCATGGTCAGCTAATCTACAGTATG,0.209,0.33,0.0504,-0.0325,-0.00908,0.0849,0.0527,-0.261,-0.454,-0.32,0.829,0.464,-0.762,-0.953,-0.491,-0.351,-0.822,-0.293,-0.596,2.46
GCTGCTAGGTCAACTGATGGTTAGCTAAAGCTCG,4.53,2.96,0.0508,1.97,0.22,3.58,2.88,3.09,0.818,1.99,5.04,4.29,1.41,-0.602,1.62,1.55,-0.971,2.73,-0.0413,4.31
CAAACTAGGACACAGAGGTCAAAGTCCGTGCGTA,5.53,5.78,6.08,5.13,1.79,5.73,6.63,5.99,3.64,5.73,6.49,6.69,3.32,2.78,5.68,6.16,7.13,6.38,1.48,4.28
ATATGCAGGTTACATCCGGGTCATTCAGGCTATG,2.7,4.82,0.974,2.99,0.382,3.53,2.58,2.61,0.935,1.49,3.86,4.01,0.813,1.04,1.59,3.71,1.94,3.45,0.262,2.34
ACAGACAGGTGAGTGAATGTAACTCAGCTGGACG,-0.0424,-0.166,-0.418,-0.486,-0.454,0.0946,0.779,-0.286,-0.216,-0.145,0.386,0.325,-0.206,-0.309,-0.0515,-0.136,0.0208,0.0204,-0.0735,0.384
